Reference: PubChem BioAssay AID1851 (National Center for Advancing Translational Sciences (NCATS), 2009)
The whole screen tested about 16,000 compounds, of which about 5,100 (32%) were called active. Roughly 25% stayed inconclusive and do not appear here. Calls follow the shape of the dose curve; as a rule, active = well fitted curve in the direction sought with a large enough effect; inconclusive = small, poorly fitted or top-dose-only effect, or effect the other way; inactive = no such curve, though single readings can be large or run the other way. Some of the results follow.

The compounds below were run against Cytochrome P450 3A4 (Homo sapiens) (UniProt P08684) (assay: Cytochrome panel assay with activity outcomes). Conditions: recombinant CYP, pro-luciferin dealkylation, luminescence, p450-cyp3a4; series mostly up to 57.1 µM; activity, negative = inhibition: at the top concentration.
Sequence of Cytochrome P450 3A4 (Homo sapiens) (P08684 whole entry, looked up): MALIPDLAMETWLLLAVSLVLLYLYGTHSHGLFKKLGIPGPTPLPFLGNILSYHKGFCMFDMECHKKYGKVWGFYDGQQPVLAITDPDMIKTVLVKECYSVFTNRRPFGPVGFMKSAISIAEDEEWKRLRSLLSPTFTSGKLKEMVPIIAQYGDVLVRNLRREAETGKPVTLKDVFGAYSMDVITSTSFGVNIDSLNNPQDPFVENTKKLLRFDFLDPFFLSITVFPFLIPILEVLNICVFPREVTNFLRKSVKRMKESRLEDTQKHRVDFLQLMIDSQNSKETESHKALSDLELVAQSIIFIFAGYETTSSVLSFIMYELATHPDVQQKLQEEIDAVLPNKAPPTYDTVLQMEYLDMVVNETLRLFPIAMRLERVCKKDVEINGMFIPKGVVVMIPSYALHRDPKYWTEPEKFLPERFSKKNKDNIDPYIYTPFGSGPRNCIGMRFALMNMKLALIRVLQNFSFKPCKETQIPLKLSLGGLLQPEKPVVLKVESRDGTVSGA
% is scaled to controls: 0 for no effect and ±100 for the full control effect.

SMILES | activity, negative = inhibition | AC50
COc1cccc(/C=N/NC(=O)c2nc(-c3ccccc3)cc(-c3ccccc3)n2)c1 | 11.4% (inactive) | 
CCOc1ccc(OCC)c(NC(=O)C2CCCN(S(=O)(=O)c3cccs3)C2)c1 (stereo unspecified) |  | 5.62 µM (active)
CCOc1ccc(-n2ccnc2SCC(=O)Nc2nnc(C)s2)cc1 |  | 14.1 µM (active)
O=C1C(O)=C(O)C(=O)C(O)=C1O |  | inactive
CN(C)c1ccc(-c2ccc3ncnc(N(C)C)c3c2)cc1 |  | 6.31 µM (active)
OCCCN=C1CCCCC1 | -15.7% [at 11.4 µM] (inactive) | 
CC(=O)c1cccc(NS(=O)(=O)c2ccc(N/C=C\C(=O)c3ccc(F)cc3)cc2)c1 |  | 0.708 µM (active)
CN(CCc1ccccn1)c1ccc2c(c1)C(=O)c1ccccc1-2 |  | 3.16 µM (active)
CC(C)=CCC1=C(OCC(=O)O)C(=O)c2ccccc2C1=O | -24.9% [at 11.4 µM] (inactive) | 
CCC(=O)Nc1ccc(C(=O)NNC(=O)c2cccs2)cc1 | -7.4% (inactive) | 
O=C(Nc1cccc(OC(=O)c2ccco2)c1)c1ccco1 | 3.14% [at 11.4 µM] (inactive) | 
COc1ccc2[nH]cc(CCNc3cc(-c4ccccc4C(F)(F)F)ncn3)c2c1 |  | 5.01 µM (active)
Cc1cc(NC(=O)C2CCCC2)n(-c2nc3ccccc3[nH]2)n1 |  | 11.2 µM (active)
CSc1nsc(SC)c1NC(=O)OCC1CCCO1 (stereo unspecified) | -5.42% [at 11.4 µM] (inactive) | 
O/N=C/c1ccccc1OCc1ccc(Cl)cc1 |  | 12.6 µM (active)
Cc1ccc(N(CC(N)=O)C2SC(=O)N(Cc3cccc(C(=O)O)c3)C2=O)cc1 (stereo unspecified) | 22.1% (inactive) | 
COc1ccccc1N1CCN(CCCCNS(=O)(=O)c2cccc3c(N(C)C)cccc23)CC1 |  | 2.51 µM (active)
Clc1ccc(-c2nnc(-c3ccccc3)c(N3CCSCC3)n2)cc1 | -23.1% (inactive) | 
Cc1c(C)c(C)c(CC2(C)CSC2)c(CC2(C)CSC2)c1C | -14.4% [at 11.4 µM] (inactive) | 
CCOc1ccc(/C=C/C(=O)Nc2ccc(OC)cc2[N+](=O)[O-])cc1 | -0.704% (inactive) | 
CC1(C)Cc2ccccc2C(NNC(=O)c2ccncc2)=N1 |  | 8.91 µM (active)
CCC(C)C(NS(=O)(=O)c1ccc(C)cc1)C(=O)Oc1ccc2c3c(c(=O)oc2c1)CCC3 (stereo unspecified) |  | 7.94 µM (active)
COc1ccc2c(c1)CCc1c(C(=O)N3CCCCCC3)noc1-2 |  | 14.1 µM (active)
COc1ccc2c(c1OC)C(=O)N(C(C)C(=O)O)C2=O (stereo unspecified) | 4.09% (inactive) | 

SMILES | activity, negative = inhibition | AC50
O=C(c1ccc2c(c1)N(Cc1ccccc1)C(=O)CS2)N1CCOCC1 | -28.8% (inactive) | 
O=C(CSCc1c(F)cccc1Cl)NCC1CCCO1 (stereo unspecified) | -15.8% (inactive) | 
CC1=NN(c2ccccc2)C(=O)/C1=C\c1c(C)[nH]n(-c2ccccc2)c1=O | -9.32% (inactive) | 
O=C(O)C[C@H]1OCC=C2C[N@@+]3([O-])CC[C@]45c6ccccc6N[C@@H]4[C@@H]1[C@H]2C[C@H]53 | -0.0687% [at 11.4 µM] (inactive) | 
N#Cc1cccc(-c2nc(N3CCNCC3)c3ccccc3n2)c1 |  | 31.6 µM (active)
COc1cc(C(=O)NCC(c2cccnc2)N2CCN(C)CC2)cc(OC)c1OC (stereo unspecified) | -2.25% (inactive) | 
COc1ccccc1CCn1c(=O)c(CCc2ccccc2)nc2cncnc21 |  | 3.16 µM (active)
Cc1ccc(NC(=O)N(Cc2ccco2)C(C)c2ccco2)cc1C (stereo unspecified) |  | 3.16 µM (active)
C=C(CC)C(=O)c1ccc(OCC(=O)O)c(Cl)c1Cl | -0.171% [at 25.6 µM] (inactive) | 
Cc1cnc(CNc2nc(-c3ccc4c(c3)OCO4)nc3ccccc23)cn1 |  | 0.794 µM (active)
Cc1oc(-c2ccccc2F)nc1CS(=O)(=O)CC(=O)NCCCN(C)C1CCCCC1 |  | 10 µM (active)
FC(F)(F)c1ccccc1-c1cncnc1NCCN1CCOCC1 |  | 0.794 µM (active)
CC1=C(C(=O)Nc2ccccc2F)C(c2ccsc2)C2=C(CC(c3ccccc3)CC2=O)N1 (stereo unspecified) |  | 3.55 µM (active)
CCCOc1ccc(CSC(CC(=O)O)C(=O)O)cc1 (stereo unspecified) | -9.38% (inactive) | 
Cc1ccc(Nc2ncccc2C(=O)NCc2cccs2)c(C)c1 |  | 12.6 µM (active)
O=C1CCCN1c1ccc(S(=O)(=O)Oc2cccc(Cl)c2)cc1[N+](=O)[O-] |  | 12.6 µM (active)
Cc1ccc(N=Nc2c(O)ccc3cc(S(=O)(=O)O)ccc23)cc1 | -19% [at 11.4 µM] (inactive) | 
Cc1ccc(N(C(=O)c2csnn2)C(C(=O)NC(C)(C)C)c2cccs2)cc1 (stereo unspecified) |  | 7.08 µM (active)
COc1cccc(CN2CCN(Cc3cc(OC)c(OC)cc3[N+](=O)[O-])CC2)c1 | -15.7% [at 2.29 µM] (inactive) | 
Cc1cc(C(=O)CC#N)c(C)n1CC(F)(F)F |  | 3.16 µM (active)
Cc1cn2c(-c3ccncc3)nnc2s1 | -17.7% (inactive) | 
COc1cccc(-c2cc(NCc3ccc(OC)cc3OC)ncn2)c1 |  | 2.51 µM (active)
COCCNc1nc(-c2ccc(N(C)C)cc2)nc2ccccc12 |  | 12.6 µM (active)
Cc1ccc(S(=O)(=O)N2CCC(C(=O)O)(c3ccccc3)CC2)cc1 | 12.2% [at 11.4 µM] (inactive) | 

SMILES | activity, negative = inhibition | AC50
S=C(Nc1ccccc1)Nc1ccc(OCc2ccccc2)cc1 | -16.9% (inactive) | 
CCOc1ccc(-c2c[n+](=O)c3c(n2[O-])CCCC3)c(OCC)c1 | 1.52% (inactive) | 
C=C(C)COc1ccc2c(c1)CCC1C2CC[C@]2(C)C(=O)/C(=N/O)CC12 (stereo partly specified) | 1.68% [at 11.4 µM] (inactive) | 
O=C(CSc1nnc2c3ccccc3c3ccccc3c2n1)Nc1ccccc1 | 1.75% [at 2.29 µM] (inactive) | 
CCCC/C=C/C(NC(=O)c1ccc(-c2ccccc2)cc1)c1ccccc1 (stereo unspecified) | -9.93% (inactive) | 
CC1(C)Cc2c(sc3c2C(=O)N(c2ccccc2)C2=NCCN23)CS1 | -23.7% (inactive) | 
Cc1cc(Oc2ccccc2)nc(NCc2ccccc2)n1 | 7.15% [at 11.4 µM] (inactive) | 
COc1ccc([N+](=O)[O-])cc1NC(=O)CC(C)c1ccccc1 (stereo unspecified) |  | 7.08 µM (active)
COC(=O)[C@@H]1C[C@H]1[C@@H](NC(=O)c1cc(C)nn1C)c1ccccc1 |  | 10 µM (active)
O=C(NC1CCCC1)C(c1ccc(F)cc1)N(Cc1ccc(F)cc1)C(=O)c1ccn[nH]1 (stereo unspecified) | -28.2% [at 2.29 µM] (inactive) | 
O=C(O)Cc1ccc(O)c(O)c1 | -3.58% (inactive) | 
O=S1(=O)C=C(Oc2ccc3ccccc3c2)c2ccccc21 | 0.516% (inactive) | 
COCOc1cc(OC)ccc1C(=O)/C=C\c1ccc2c(c1)OCO2 |  | 1 µM (active)
Cc1cnc(CNc2cc(-c3ccccc3CN(C)C)ncn2)cn1 | -15.1% (inactive) | 
CN(C)CCCN1c2ccc3ccccc3c2Sc2cccc(Cl)c21 | -11.7% [at 11.4 µM] (inactive) | 
Cn1cccc1C(=O)N1CCC2(CC1)CCN(c1ccncc1)CC2 | -27.5% (inactive) | 
COC(=O)Cn1cnc(=O)c(C#N)c1/C=C/N(C)C | -1.13% (inactive) | 
COc1cc(CNCc2ccccn2)ccc1OCc1ccc(Cl)cc1Cl |  | 0.501 µM (active)
c1ccc2c(c1)-c1nc3ccccc3cc1[C@H]2N1CCOCC1 |  | 2.51 µM (active)
Cc1nc2cncnc2n(C2CC2)c1=O |  | 15.8 µM (active)
CC(=O)OC[C@@H]1O[C@@H](O/N=C2/C[C@@H](O)[C@@H](O)[C@@H]3[C@@H]4C(=O)N(C[C@@H]5CCCO5)C(=O)[C@H]4CC[C@H]23)[C@H](OC(C)=O)[C@H](OC(C)=O)[C@@H]1OC(C)=O | -12.5% [at 11.4 µM] (inactive) | 
O=C(Nc1cccc2ccccc12)c1cn(-c2ccccc2)nc1-c1cccs1 |  | 7.94 µM (active)
O=C(O)CCSCc1ccccc1 | -12.2% [at 11.4 µM] (inactive) | 
O=C(O)c1nn(-c2ccccc2-c2n[nH]c(=O)[nH]c2=O)c(=O)[nH]c1=O | -2.84% [at 11.4 µM] (inactive) | 

SMILES | activity, negative = inhibition | AC50
O=C(c1ccccc1Nc1ccc(SC(F)F)cc1)N1CCCCC1 |  | 14.1 µM (active)
O=C(O)c1ccc([N+](=O)[O-])c(P(=O)(O)O)c1 | -2.76% [at 11.4 µM] (inactive) | 
Cn1ccnc1C[C@@](C)(O)c1ccccc1 | -4.26% [at 11.4 µM] (inactive) | 
COCCn1c(=O)c(-c2cccc(C#N)c2)nc2cnc(N3CCOCC3)nc21 | -1.34% (inactive) | 
Cc1cc(C=C(C#N)C#N)c(C)n1-c1ccccc1 | 5.65% (inactive) | 
CCOC(=O)N1CCN(C(=O)C(C)SCc2ccccc2)CC1 (stereo unspecified) | -12.5% (inactive) | 
O=C(CSc1nc2ccccc2[nH]1)NCCN1CCCCC1 | -14.7% (inactive) | 
CNc1oc(C)nc1S(=O)(=O)c1ccc(C)cc1 | -16.1% (inactive) | 
C[C@@H](CCC(=O)O)C(=O)O | -7.96% [at 11.4 µM] (inactive) | 
Cc1noc(C)c1-c1ccc2ncnc(NCCN3CCOCC3)c2c1 |  | 12.6 µM (active)
O=C(O)C12CC3(C(=O)O)CC(C(=O)O)(CC(C(=O)O)(C1)C3=O)C2=O | -8.55% [at 11.4 µM] (inactive) | 
COc1ccccc1-c1cc(NCc2cccnc2)ncn1 |  | 5.01 µM (active)
Cc1cc(Cc2cc(Cc3cc(C)cc(C(C)(C)C)c3O)c(C)cc2C)c(O)c(C(C)(C)C)c1 | -23.1% [at 11.4 µM] (inactive) | 
Cc1ccc(NC(=O)c2sc3ccccc3c2Cl)nc1 | -27.9% (inactive) | 
N#Cc1ccccc1/C=N/Nc1nc(-c2ccccc2)c2cc(Cl)ccc2n1 |  | 6.31 µM (active)
COCCn1c(=O)c(-c2cc(F)cc(F)c2)nc2cnc(N3CCN(C)CC3)nc21 | -6.67% (inactive) | 
COC(=O)[C@@]1(Cc2ccc(F)cc2)[C@H]2c3cc(C(=O)N4CCCC4)n(Cc4ccc(C)o4)c3C[C@H]2CN1C(=O)c1ccccc1 |  | 3.16 µM (active)
Cn1nnnc1SCc1ccccc1[N+](=O)[O-] | 3.46% [at 2.29 µM] (inactive) | 
CC[N+](CC)(CC)CCOc1cccc(OCC[N+](CC)(CC)CC)c1OCC[N+](CC)(CC)CC | 5.02% (inactive) | 
Cc1ccc(OCC(=O)N2CCN(c3ccc([N+](=O)[O-])c(N4CCOCC4)c3)CC2)cc1 |  | 7.08 µM (active)
CCC(=O)Nc1ccc(/C(C)=N\NS(=O)(=O)c2ccc(C)cc2)cc1 | -25.1% [at 2.29 µM] (inactive) | 
Cc1ccc2cc(C(=O)O)c(C)nc2c1 | 10.8% (inactive) | 
COc1ccccc1N/C(=N/S(=O)(=O)c1ccc(C)cc1)c1ccc(Cl)cc1 |  | 2.24 µM (active)
OCCN1CCN(C(=S)c2ccc(Br)cc2)CC1 | 0.405% (inactive) | 
